# KCNQ2 enhance: potentiators of rat KCNQ2 potassium channel; 310,000 compounds, 0.54% hits; Potassium voltage-gated channel subfamily KQT member 2 (Rattus norvegicus), O88943; CHO-K1 KCNQ2, FluxOR thallium flux fluorescence; hits give high values; B-score at 10 µM;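 active = fluorescence ratio B-score at least 3 SD of library B-scores, with initial fluorescence B-score within 3 of them, cut at about 5.3 in these data; same plate scores as AID 2156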;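 also: B-score of peak minus minimum over baseline fluorescence ratio after K+ and Tl+ stimulus; positive B-score means potentiation of KCNQ2 with more thallium influx and brighter signal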
# Target sequence (O88943 whole entry, looked up): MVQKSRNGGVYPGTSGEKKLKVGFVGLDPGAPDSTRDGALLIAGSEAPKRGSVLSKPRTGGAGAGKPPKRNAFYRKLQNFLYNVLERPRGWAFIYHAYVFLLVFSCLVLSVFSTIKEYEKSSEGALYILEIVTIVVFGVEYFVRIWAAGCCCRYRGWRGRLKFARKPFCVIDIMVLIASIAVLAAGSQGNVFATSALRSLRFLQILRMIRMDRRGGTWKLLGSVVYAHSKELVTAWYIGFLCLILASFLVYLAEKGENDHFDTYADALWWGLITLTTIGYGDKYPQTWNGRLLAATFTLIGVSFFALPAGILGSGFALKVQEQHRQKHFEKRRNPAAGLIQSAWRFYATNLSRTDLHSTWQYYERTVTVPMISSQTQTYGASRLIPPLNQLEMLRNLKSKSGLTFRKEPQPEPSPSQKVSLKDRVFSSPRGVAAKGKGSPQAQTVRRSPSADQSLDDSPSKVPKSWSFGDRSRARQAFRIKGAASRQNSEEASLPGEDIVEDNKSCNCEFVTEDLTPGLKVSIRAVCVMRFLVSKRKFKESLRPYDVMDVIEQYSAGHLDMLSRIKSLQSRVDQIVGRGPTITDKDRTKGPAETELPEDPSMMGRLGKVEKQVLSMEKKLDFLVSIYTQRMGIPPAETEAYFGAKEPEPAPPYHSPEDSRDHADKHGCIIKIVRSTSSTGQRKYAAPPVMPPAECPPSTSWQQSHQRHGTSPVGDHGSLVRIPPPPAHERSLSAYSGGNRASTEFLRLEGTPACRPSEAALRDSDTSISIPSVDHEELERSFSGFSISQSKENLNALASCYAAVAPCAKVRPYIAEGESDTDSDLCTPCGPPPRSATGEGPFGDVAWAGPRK
# KCNQ2 block: rat KCNQ2 potassium channel inhibitors, primary screen, cell-based, CHO-K1, FluxOR thallium flux, B-score | B-score at 10 µM | 310,000 compounds, 1.1% hits | AID 2156, 2009 | 20 min; hits give low values | Potassium voltage-gated channel subfamily KQT member 2 (Rattus norvegicus), O88943;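 active = fluorescence ratio B-score at most minus 3 library SDs, with starting brightness B-score within 2 library SDs, cut at about -5.5 in these data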
# KCNQ2 inh conf: rat KCNQ2 potassium channel inhibitors, confirmation, cell-based, thallium flux; activity change, negative = inhibition, % at 10 µM; shares compounds with KCNQ2 block; AID 493025, 2011; KCNQ2-expressing cells, inhibition; hits give low values; 1,000 compounds, 57% hits;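 also: 0% = vehicle wells and values are ratio percent relative to vehicle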
# KCNQ1 spec: human KCNQ1 channel inhibition, counter-screen for KCNQ2 inhibitor project, cell-based, FluxOR thallium flux | shares compounds with KCNQ2 block | KCNQ1-expressing cells, FluxOR thallium flux fluorescence; hits give low values | activity change, negative = inhibition, % at 10 µM | 1,000 compounds, 15% hits | AID 493026, 2011;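 active = activity change at least 3 SD of negative controls below their mean in both duplicate wells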;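 also: CHO cells stably transfected with KCNQ1 and depolarized by potassium stimulus; peak minus minimum fluorescence over baseline after thallium addition; 0% = vehicle negative control and -100% = blank without thallium stimulus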
# CHO parental ctr: thallium flux change in parental CHO cells, counter-screen for KCNQ2 inhibitor project | AID 493029, 2011 | hits give low values | 1,000 compounds, 14% hits | activity change, % at 10 µM | shares compounds with KCNQ2 block;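 also: 0% = vehicle negative controls with stimulus buffer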
# KCNQ2 patch conf: rat KCNQ2 channel inhibitors, confirmation, cell-based, automated patch clamp, single concentration; calls only at 10 µM; KCNQ2-expressing cells, automated patch clamp current; 550 compounds, 49% hits; shares compounds with KCNQ2 block
# * = called active by the depositor; i = inactive; · = no result given; + = active, no number. Rows were chosen to be rich in hits. Some 1.6% of all compounds tested hit in one or more screens of this group. Unless noted, no rule for the calls is given here.
SMILES,KCNQ2 enhance,KCNQ2 block,KCNQ2 inh conf,KCNQ1 spec,CHO parental ctr,others
Cc1ccc(NC(=S)N(C)C(c2ccccc2)c2ccccc2)cc1C,-8.4,-8.4*,-25%*,i,i,KCNQ2 patch conf=i
CC(C)Oc1ccc(CNC(=O)CCCN2C(=O)C(c3ccccc3)Oc3cccnc32)cc1 (configuration not stated),1.5,i,·,·,·,
O=C(/C=C/Nc1ccc(Nc2ccccc2)cc1)c1cccs1,-7.3,-7.3*,i,i,i,
Cc1ccc(CNS(=O)(=O)c2ccc(C(C)(C)C)cc2)n1C,-7.1,-7.1*,·,i,i,KCNQ2 patch conf=+
Cc1ccc(OCCOC(=O)Nc2ccccc2)cc1,1.1,i,·,·,·,
Cc1ccc(S(=O)(=O)N2CCC(=O)N(C(COCc3cccc(Cl)c3)Cc3ccccc3)CC2)cc1 (configuration not stated),·,i,·,·,·,
COc1cccc(NC(=O)c2cc3ccccc3cc2OC)c1,·,i,·,·,·,
CC(C)Cc1csc(NC(=O)c2ccccc2Cl)c1C(=O)O,·,i,·,·,·,
COc1ccccc1CNC(=O)COC(=O)c1ccc(C)c(S(=O)(=O)N2CCCCC2)c1,-8.4,-8.4*,-36%*,-39%*,-26%*,KCNQ2 patch conf=+
COc1cc(C(=O)Nc2nc(OC)c(-c3ccccc3)c(OC)n2)cc(OC)c1OC,0.82,i,·,·,·,
CCOc1ccccc1N(CC(=O)NC1CCCC1)C(=O)CNC(=O)c1cccs1,1.4,i,·,·,·,
CC1CCC2(CC1)NC(=O)N(CC(=O)N1CCN(S(=O)(=O)c3ccccc3)CC1)C2=O (configuration not stated),0.27,i,·,·,·,
O=C1CCCCN1CCC(=O)N1CCCC(Nc2ccccc2)C1 (configuration not stated),1.5,i,·,·,·,
Cc1ccc(-c2nn(-c3ccccc3)cc2CN(Cc2ccccc2)C(=O)c2ccco2)o1,-15,-15*,-47%*,-48%*,-50%*,KCNQ2 patch conf=i
COc1ccc(CCNC(=O)C2CC(=O)N(C3CCCCC3)C2)cc1OC (configuration not stated),1.4,i,·,·,·,
Cc1ccc(S(=O)(=O)N2CCN(C(=O)COC(=O)C3CCC3)CC2)cc1,1.2,i,·,·,·,
CC1Cc2ccccc2N1C(=O)Cn1cnc2ccccc21 (configuration not stated),0.42,i,·,·,·,
Cc1ccc(Nc2cc(C)nc(NCc3ccccc3)n2)cc1,·,i,·,·,·,
C=C(C)CN1CCN(S(=O)(=O)c2ccc(C)c(N(C)S(=O)(=O)c3ccc(C)cc3)c2C)CC1,-8.5,-8.5*,-32%*,-32%*,-25%*,KCNQ2 patch conf=i
COc1ccccc1CNCc1ccc(C)cc1,·,i,·,·,·,
CCN(CC(=O)NCc1ccc(Cl)cc1)C(=O)c1oc2ccccc2c1C,-7,-7*,-19%*,i,i,KCNQ2 patch conf=+
Cc1cc(C)c(C(=O)COC(=O)C2CCN(c3ccc(C(F)(F)F)cn3)CC2)cc1C,-10,-10*,i,i,i,
COc1ccc(C(=O)NCC(c2ccco2)N2CCc3ccccc32)c(OC)c1 (configuration not stated),-8,-8*,-31%*,i,i,KCNQ2 patch conf=+
CC(NC(=O)CCn1nc(-c2ccc(Cl)cc2)ccc1=O)c1ccccc1 (configuration not stated),·,i,·,·,·,
CC(C(=O)NCC1CCCCC1)N(C)Cc1ccc(Cl)cc1 (configuration not stated),-6.7,-6.7*,i,i,i,
SMILES,KCNQ2 enhance,KCNQ2 block,KCNQ2 inh conf,KCNQ1 spec,CHO parental ctr,others
COc1ccc(C)cc1S(=O)(=O)N(CC(=O)Nc1cccc([N+](=O)[O-])c1)c1ccccc1,0.79,i,·,·,·,
CCc1noc(C)c1C(=O)N1CCCC1,0.57,i,·,·,·,
CCN(CC)S(=O)(=O)c1ccc(C(=O)NC(=S)N(CCO)Cc2ccccc2)cc1,1.4,i,·,·,·,
O=C(NCC(=O)N1CCCC(C(F)(F)F)C1)c1ccc2ccccc2c1 (configuration not stated),-6.9,-6.9*,i,i,i,
Cc1ccccc1-n1nnnc1SC(C)C(=O)NC1CCCc2ccccc21 (configuration not stated),-8.8,-8.8*,-37%*,-38%*,-31%*,KCNQ2 patch conf=+
COc1ccc(CNC(=O)C2CCN(S(=O)(=O)c3cccc4nsnc34)CC2)cc1,1,i,·,·,·,
COC(=O)c1sc(NC(=O)C2c3ccccc3Oc3ccccc32)c(C(=O)OC)c1C,·,i,·,·,·,
Cc1cc(C(C)(C)C)ccc1OCCN(C)C,·,i,·,·,·,
CC[C@@H]1CC=C[C@H]2[C@H]1C(=O)N(Cc1ccccc1)[C@H]2c1ccc(OC)c(Cl)c1,·,i,·,·,·,
O=C(c1ccc2[nH]c(=O)c(=O)[nH]c2c1)N1CCc2ccccc21,0.45,i,·,·,·,
COc1ccc(S(=O)(=O)N2CCCCCC2)cc1C(=O)N(C)Cc1ccc(Cl)cc1Cl,-8.5,-8.5*,i,i,i,
Cc1cccc(OCC(O)CN2CCNCC2)c1 (configuration not stated),0.24,i,·,·,·,
CC(C)(CC(=O)O)CC(=O)N1CCN(c2nc3cc(Cl)ccc3s2)CC1,1.5,i,·,·,·,
O=C(NC1=NCCS1)c1cc(-c2cccc(Br)c2)nc2ccccc12,·,i,·,·,·,
O=C(COc1ccccc1)Nc1cccc(-c2ccc(N3CCOCC3)nn2)c1,2.6,i,·,·,·,
COc1cccc(C(C[N+](=O)[O-])c2c(C)[nH]n(-c3ccccc3)c2=O)c1 (configuration not stated),-12,-12*,i,i,i,
Nc1ccc(CCn2ccnc2)cc1,0.34,i,·,·,·,
CC(C)(C)n1nnnc1C(c1ccc(C(F)(F)F)cc1)N(Cc1ccccc1)Cc1ccco1 (configuration not stated),-11,-11*,-57%*,-58%*,-54%*,
CC(C)CC(C(=O)NC1CCCCC1)N(Cc1cccs1)C(=O)c1snc(C(N)=O)c1N (configuration not stated),·,i,·,·,·,
COc1ccc(CN(C)c2ncnc3sccc23)c(OC)c1OC,·,i,·,·,·,
Cc1cc(C)c(OCC(=O)Nc2ccccc2N2CCOCC2)c(C)c1,-9.4,-9.4*,i,i,i,
Cc1cccc(NC(=O)Cn2nc(-c3cccs3)ccc2=O)c1C,·,i,·,·,·,
COCC(C)NC(=S)Nc1ccccc1[N+](=O)[O-] (configuration not stated),·,i,·,·,·,
O=C(Cc1ccc([N+](=O)[O-])cc1)Nc1ccc2c(c1)CCC2,·,i,·,·,·,
CCCN(CCC)C(=O)c1cc(-c2ccc3c(c2)OCO3)nc2ccccc12,-8.5,-8.5*,-26%*,i,i,KCNQ2 patch conf=+
Nc1cc(N)nc(SCC(=O)NCCC2=CCCCC2)n1,0.09,i,·,·,·,
CCOC(=O)c1c(S(=O)(=O)NCC(=O)NCc2ccccc2Cl)c(C)n(C)c1C,0.59,i,·,·,·,
Cc1cccc(-n2nc3c(c2NC(=O)c2ccc(Br)o2)CSC3)c1,-9,-9*,-28%*,i,i,KCNQ2 patch conf=i
